In PubChem BioAssay (EPA / NIEHS):
Activity calls are given as the source filed them. The calls were made as follows: active = hit-call score of the fitted dose curve at least 0.9, where 1 is the maximum; inconclusive = response in the unintended direction; inactive = score below 0.9.

Assay: Tanguay_ZF_120hpf_ActivityScore_legacy: (Legacy) Oregon State University Tanguay Lab 120 Hour Post-fertilization zebrafish Assay Score for Activity (AID 2283742);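 as to AC50: dechorionated Tropical 5D wild-type zebrafish embryos held singly per well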
In short: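 Dechorionated 5D embryos, one per well, static exposure 6–120 hpf, 28C, sealed and dark; final DMSO 0.64% (vol/vol). Brightfield binary scoring of mortality plus 18 endpoints; gain-of-signal fit versus DMSO baseline.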

Compound | outcome | AC50
ClC1=C(Cl)C2(Cl)C3C(Cl)C(Cl)CC3C1(Cl)C2(Cl)Cl (configuration not stated) | inactive | –
CCCN(CCC)c1c([N+](=O)[O-])cc(C(C)C)cc1[N+](=O)[O-] | inactive | –
Cc1ccc(N)cc1N | – | 9.21 nM (active)
CCCCN(CCCC)N=O | inactive | –
CCN(CC)c1ccccc1 | inactive | –
c1nc[nH]n1 | inactive | –
Nc1ccc(Cl)cc1 | inactive | –
Cc1cccc(N)c1 | inactive | –
c1ccc2c(c1)Nc1ccccc1S2 | inactive | –
COCCOCCO | inactive | –
ClC(Cl)(Cl)c1ccccc1 | inactive | –
CN(C)C(=O)Cl | inactive | –
